# KDM5B inhibitor: Primary screen for KDM5B Histone Demethylases FDH-coupled qHTS; KDM5B demethylase, FDH-coupled NADH fluorescence (FDH is formaldehyde dehydrogenase); Potency, µM (series often up to 57.7 µM), actives largely listed as inhibitors; 220,000 compounds, 2.6% hits; AID 1347165, 2019; active = well fitted inhibition curve with a large enough effect; also: 0% is about no effect; nearly all actives have a fitted effect of over 70% in size
#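 Inhibition is measured as reduced NADH fluorescence generation from FDH coupling to formaldehyde release. Truncated KDM5BΔAP at 200 nM final acts on H3K4me3 peptide (12.5 µM in substrate mix) in pH 7.5 HEPES buffer with Tween-20, 30 min, room temperature.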
# The depositor's hits bear a star; i = inactive. The sample as a whole holds a higher share of hits than the screen did. Potency is read from the fitted curve at half-maximal effect.
SMILES,KDM5B inhibitor
COCCN1Cc2ccc(NCc3ccccc3)nc2C(C)(C(=O)N(C)CCOC)C1 (stereo not drawn),35µM*
Cc1ccc2[nH]c(=O)c(CCC(=O)N3CCCCC3)cc2c1,28µM*
Cc1ccc2c(C)c(C(=O)Nc3cccc4cccnc34)oc2c1,i
COc1ccc(Cc2nc3nccc(-c4cccs4)n3n2)cc1,i
COc1ccc(CNC(=O)c2c(C)noc2-c2cccc(F)c2)cc1,i
Cc1[nH]c2ccccc2c1SCCNC(=O)c1ccccc1F,i
COC(=O)c1ccc(OC(=O)c2ccc(OC)c(Br)c2)cc1,i
CC(C)(C)c1ccc(/C=N/OCC(=O)Nc2ccc(SC(F)F)cc2)cc1,i
Cc1cc(C)cc(C(=O)NCCSc2c[nH]c3ccccc23)c1,i
C#CCN(C)C(=O)CC1COc2ccc(C(=O)N3CCOCC3)cc2N1C (stereo not drawn),i
COc1ccccc1N1CCN(C(=O)C(CC(C)C)NC(=O)C2CCCCC2)CC1 (stereo not drawn),i
COc1ccc(-c2cnc([C@@H]3COCCN3C3CCCCC3)[nH]2)cc1,i
CCn1cc(CN2CCCC(c3nc(C(C)C)no3)CCNC(=O)CC2)cn1 (stereo not drawn),i
COC(=O)CC(C(=O)OC)N1CCCC1 (stereo not drawn),i
CCn1cc(-c2cc3c(cn2)CN(Cc2ccncc2)CCN3)cn1,32µM*
O=C(NCCc1cccs1)C1CCN(c2ccc(C(F)(F)F)cn2)CC1,i
CN(C)C(=O)c1ccc(Cl)cc1NS(=O)(=O)c1cccc(F)c1,i
COC(=O)c1cccc(-c2ccc(C=O)o2)c1,i
O=C(O)c1cccc2c(Cl)cccc12,i
O=C(CCc1ncc(-c2ccc(F)cc2F)o1)Nc1ccc(Cl)cc1,i
COc1cccc2cc(C(=O)OCC(=O)NCc3ccc4c(c3)OCO4)c(=O)oc12,i
Cc1ccccc1OCC(=O)NCc1nnc2c(-c3nc(C4CC4)no3)cccn12,i
CN(CC(=O)Nc1ccc(Cl)c(Cl)c1)S(=O)(=O)Cc1ccc(F)cc1,i
CC1CCN(c2c(S(=O)(=O)c3ccccc3)cnc3cc4c(cc23)OCCO4)CC1,i
Cc1cn2nc(C(=O)Nc3cccc(F)c3C)cc2c(N2CCCC2)n1,25µM*
SMILES,KDM5B inhibitor
COCCOc1cc(-c2noc([C@@H]3CCCN3Cc3ccncc3)n2)ccn1,35µM*
Cc1nn2c(c1-c1ccccc1[S+](C)(=O)[O-])N(Cc1ccc3[nH]ccc3c1)CCC2,i
O=C(NCCc1ccc(Cl)cc1)c1nc(-c2ccc(Cl)nc2)c2ccccn12,50µM*
Cc1ccc(-c2nn(CC(=O)N3CCCC3)c(=O)c3ccccc23)cc1,i
CN(C)c1ccc(C(=O)N2CCc3cn(C)c4cccc(c34)C2)cc1,i
Cc1nc(CCNC(=O)c2ccccn2)cs1,i
CCN(CC)c1cc(CCC(=O)NCCOC)ccn1,18µM*
COCCn1cnc2ccc(-c3cccc(C(F)(F)F)c3)nc2c1=O,i
Cc1ccc(CN2CCN(CC(=O)Nc3cccc4nsnc34)CC2)o1,i
FC(F)(F)c1cccc(Nc2ncc(-c3cccnc3)c3c2OCC3)c1,28µM*
CS(=O)(=O)c1ccc(C(=O)COC(=O)COc2ccc3ccccc3c2)cc1,i
CC(=O)NNC(=S)NC1CC2CCC1C2 (stereo not drawn),i
COCCn1c(=O)c2c(nc(-n3nc(C)c(C)c3C)n2Cc2ccccc2F)n(C)c1=O,i
CCN(Cc1cccc(F)c1)C(=O)C1CCCO1 (stereo not drawn),i
CCCOCCCNC(=O)c1c(C)noc1-c1ccc2c(c1)OCO2,28µM*
COc1ccccc1CNC(=O)[C@H]1CN(C(C)C)C[C@H]1C(=O)O,i
NCc1cccc(-c2ccc3c(c2)C(=O)N2CC[C@H](NC(=O)NC4CCCCC4)[C@H]2C(=O)N3)c1,i
COc1ccc(-c2onc(C)c2C(=O)NCCCOC(C)C)cc1,i
O=S(=O)(c1cccc(F)c1)N1CCC(N2CCOCC2)CC1,i
CCOCCn1c(=O)c2c(nc(-n3nc(CC)cc3CC)n2C)n(C)c1=O,i
COC(=O)c1sc2ccccc2c1S(=O)(=O)Nc1cc(OC)c(OC)c(OC)c1,i
CCC(O)C1CCN(C(=O)c2cnn3cc(CN(CC)CC)cnc23)CC1 (stereo not drawn),i
Cc1ccc(C2=CC(c3ccc(F)cc3)n3nnnc3N2)cc1 (stereo not drawn),i

# From PubChem BioAssay
